Laboratory results reported in paper PMC9911399, “Two distinct binding modes provide the RNA-binding protein RbFox with extraordinary sequence specificity”.
Positions count from the first letter of the chain named. Over roughly 16,000 sequences, “ka relative to ugcaugu” has its median near 0.096; the highest 2% begin near 0.35. The sample as a whole holds a higher share of the highest values than the screen did.

B1: CCGCCGU (DNA:RNA)
RNA: GGGAGACCGGAAUUCAGAUUGUCCCCGCCGUUUAAAUCCCGUCGUAGCCACCA
DNA 1: CAATCTGAATTCCGGTCTCCC
DNA 2: TGGTGGCTACGACGGGATT
B2: AUGCGAA (DNA:RNA)
RNA: B1 RNA with C25A, C26U, C29G, G30A, U31A
DNA 1: CAATCTGAATTCCGGTCTCCC
DNA 2: TGGTGGCTACGACGGGATT
B3: CUGUCGA (DNA:RNA)
RNA: B1 RNA with C26U, C28U, U31A
DNA 1: CAATCTGAATTCCGGTCTCCC
DNA 2: TGGTGGCTACGACGGGATT
B4: AAGGGCC (DNA:RNA)
RNA: B1 RNA with C25A, C26A, C28G, C29G, G30C, U31C
DNA 1: CAATCTGAATTCCGGTCTCCC
DNA 2: TGGTGGCTACGACGGGATT
B5: CUCUACC (DNA:RNA)
RNA: B1 RNA with C26U, G27C, C28U, C29A, G30C, U31C
DNA 1: CAATCTGAATTCCGGTCTCCC
DNA 2: TGGTGGCTACGACGGGATT
B6: UAGCGCA (DNA:RNA)
RNA: B1 RNA with C25U, C26A, C29G, G30C, U31A
DNA 1: CAATCTGAATTCCGGTCTCCC
DNA 2: TGGTGGCTACGACGGGATT
B7: UCGUAUG (DNA:RNA)
RNA: B1 RNA with C25U, C28U, C29A, G30U, U31G
DNA 1: CAATCTGAATTCCGGTCTCCC
DNA 2: TGGTGGCTACGACGGGATT
B8: CGUAUGA (DNA:RNA)
RNA: B1 RNA with C26G, G27U, C28A, C29U, U31A
DNA 1: CAATCTGAATTCCGGTCTCCC
DNA 2: TGGTGGCTACGACGGGATT
B9: GGUAUGA (DNA:RNA)
RNA: B1 RNA with C25G, C26G, G27U, C28A, C29U, U31A
DNA 1: CAATCTGAATTCCGGTCTCCC
DNA 2: TGGTGGCTACGACGGGATT
B10: GUUAUGA (DNA:RNA)
RNA: B1 RNA with C25G, C26U, G27U, C28A, C29U, U31A
DNA 1: CAATCTGAATTCCGGTCTCCC
DNA 2: TGGTGGCTACGACGGGATT
B11: GUCCUCG (DNA:RNA)
RNA: B1 RNA with C25G, C26U, G27C, C29U, G30C, U31G
DNA 1: CAATCTGAATTCCGGTCTCCC
DNA 2: TGGTGGCTACGACGGGATT
B12: UCGUCCG (DNA:RNA)
RNA: B1 RNA with C25U, C28U, G30C, U31G
DNA 1: CAATCTGAATTCCGGTCTCCC
DNA 2: TGGTGGCTACGACGGGATT
B13: UAGUCAA (DNA:RNA)
RNA: B1 RNA with C25U, C26A, C28U, G30A, U31A
DNA 1: CAATCTGAATTCCGGTCTCCC
DNA 2: TGGTGGCTACGACGGGATT
B14: GUUGUUC (DNA:RNA)
RNA: GGGAGACCGGAAUUCAGAUUGUCCGUUGUUCUUAAAUCCCGUCGUAGCCACCA
DNA 1: CAATCTGAATTCCGGTCTCCC
DNA 2: TGGTGGCTACGACGGGATT
B15: GAAUCGC (DNA:RNA)
RNA: B1 RNA with C25G, C26A, G27A, C28U, U31C
DNA 1: CAATCTGAATTCCGGTCTCCC
DNA 2: TGGTGGCTACGACGGGATT
B16: UGAACCG (DNA:RNA)
RNA: B1 RNA with C25U, C26G, G27A, C28A, G30C, U31G
DNA 1: CAATCTGAATTCCGGTCTCCC
DNA 2: TGGTGGCTACGACGGGATT
B17: UGAAUCG (DNA:RNA)
RNA: B14 RNA with G25U, U26G, U27A, G28A, U30C, C31G
DNA 1: CAATCTGAATTCCGGTCTCCC
DNA 2: TGGTGGCTACGACGGGATT
B18: GAAAUCG (DNA:RNA)
RNA: B14 RNA with U26A, U27A, G28A, U30C, C31G
DNA 1: CAATCTGAATTCCGGTCTCCC
DNA 2: TGGTGGCTACGACGGGATT
B19: CGAAUCG (DNA:RNA)
RNA: B1 RNA with C26G, G27A, C28A, C29U, G30C, U31G
DNA 1: CAATCTGAATTCCGGTCTCCC
DNA 2: TGGTGGCTACGACGGGATT
B20: GAAUCCG (DNA:RNA)
RNA: B1 RNA with C25G, C26A, G27A, C28U, G30C, U31G
DNA 1: CAATCTGAATTCCGGTCTCCC
DNA 2: TGGTGGCTACGACGGGATT
B21: GGAUCGC (DNA:RNA)
RNA: B1 RNA with C25G, C26G, G27A, C28U, U31C
DNA 1: CAATCTGAATTCCGGTCTCCC
DNA 2: TGGTGGCTACGACGGGATT
B22: UGAAUUG (DNA:RNA)
RNA: B14 RNA with G25U, U26G, U27A, G28A, C31G
DNA 1: CAATCTGAATTCCGGTCTCCC
DNA 2: TGGTGGCTACGACGGGATT
B23: GAAUUGU (DNA:RNA)
RNA: B1 RNA with C25G, C26A, G27A, C28U, C29U
DNA 1: CAATCTGAATTCCGGTCTCCC
DNA 2: TGGTGGCTACGACGGGATT
B24: CGAUCGC (DNA:RNA)
RNA: B1 RNA with C26G, G27A, C28U, U31C
DNA 1: CAATCTGAATTCCGGTCTCCC
DNA 2: TGGTGGCTACGACGGGATT
B25: GAACCGU (DNA:RNA)
RNA: B1 RNA with C25G, C26A, G27A
DNA 1: CAATCTGAATTCCGGTCTCCC
DNA 2: TGGTGGCTACGACGGGATT
B26: GAAUCGU (DNA:RNA)
RNA: B1 RNA with C25G, C26A, G27A, C28U
DNA 1: CAATCTGAATTCCGGTCTCCC
DNA 2: TGGTGGCTACGACGGGATT
B27: UCCCACC (DNA:RNA)
RNA: B1 RNA with C25U, G27C, C29A, G30C, U31C
DNA 1: CAATCTGAATTCCGGTCTCCC
DNA 2: TGGTGGCTACGACGGGATT
B28: GAGACGU (DNA:RNA)
RNA: B1 RNA with C25G, C26A, C28A
DNA 1: CAATCTGAATTCCGGTCTCCC
DNA 2: TGGTGGCTACGACGGGATT
B29: CGUCCCU (DNA:RNA)
RNA: B1 RNA with C26G, G27U, G30C
DNA 1: CAATCTGAATTCCGGTCTCCC
DNA 2: TGGTGGCTACGACGGGATT
B30: ACGGCGC (DNA:RNA)
RNA: B1 RNA with C25A, C28G, U31C
DNA 1: CAATCTGAATTCCGGTCTCCC
DNA 2: TGGTGGCTACGACGGGATT
B31: AGAGAUA (DNA:RNA)
RNA: B14 RNA with G25A, U26G, U27A, U29A, C31A
DNA 1: CAATCTGAATTCCGGTCTCCC
DNA 2: TGGTGGCTACGACGGGATT

target: T1, RBFOX1 RRM RbFoxmut (Fox-RRM*) (Homo sapiens, UniProt Q9NWB1 109-208, R118D;E147R;N151S;E152T); test: EMSA; HiTS-Eq, 1 nM pool, 10 min; buffer printed only for the single-RNA assays: 10 mM Tris pH 7.5, 150 mM NaCl, 3.4 mM EDTA, 0.001% NP-40, 30 C; settings: tags: His6 N-terminal (pET28a); label: 5' 32P
T1 sequence: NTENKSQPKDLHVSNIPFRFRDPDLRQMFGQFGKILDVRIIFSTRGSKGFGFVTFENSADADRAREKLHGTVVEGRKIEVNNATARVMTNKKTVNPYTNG
How it was run: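 Purified RbFox RRM (wild type or mutant) was equilibrated for 10 min in 50 µL with 1 nM of a 5′-radiolabelled pool of RNA with 7 randomized nucleotides, its flanks annealed to DNA oligonucleotides, across increasing protein concentrations. Free RNA was separated by 8% native PAGE, excised, reverse-transcribed, PCR-barcoded and sequenced on an Illumina HiSeq 2500. Relative association constants came from read-count changes of each variant against the control reaction, normalised to the cognate motif.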

| Binder | binding signal |
| --- | --- |
| B1 | 0.133 KA relative to UGCAUGU |
| B2 | 0.131 KA relative to UGCAUGU |
| B3 | 0.0775 KA relative to UGCAUGU |
| B4 | 0.148 KA relative to UGCAUGU |
| B5 | 0.0729 KA relative to UGCAUGU |
| B6 | 0.124 KA relative to UGCAUGU |
| B7 | 0.87 KA relative to UGCAUGU |
| B8 | 0.258 KA relative to UGCAUGU |
| B9 | 0.468 KA relative to UGCAUGU |
| B10 | 0.206 KA relative to UGCAUGU |
| B11 | 0.114 KA relative to UGCAUGU |
| B12 | 0.0959 KA relative to UGCAUGU |
| B13 | 0.0801 KA relative to UGCAUGU |
| B14 | 0.106 KA relative to UGCAUGU |
| B15 | 0.512 KA relative to UGCAUGU |
| B16 | 0.0911 KA relative to UGCAUGU |

| Binder | binding signal |
| --- | --- |
| B17 | 0.363 KA relative to UGCAUGU |
| B18 | 0.0585 KA relative to UGCAUGU |
| B19 | 0.374 KA relative to UGCAUGU |
| B20 | 0.219 KA relative to UGCAUGU |
| B21 | 0.23 KA relative to UGCAUGU |
| B22 | 0.174 KA relative to UGCAUGU |
| B23 | 0.192 KA relative to UGCAUGU |
| B24 | 0.0736 KA relative to UGCAUGU |
| B25 | 0.126 KA relative to UGCAUGU |
| B26 | 0.576 KA relative to UGCAUGU |
| B27 | 0.0864 KA relative to UGCAUGU |
| B28 | 0.0818 KA relative to UGCAUGU |
| B29 | 0.0565 KA relative to UGCAUGU |
| B30 | 0.119 KA relative to UGCAUGU |
| B31 | 0.15 KA relative to UGCAUGU |
